Results on 34 compounds are retold here after PubChem BioAssay AID463173 (ICCB-Longwood Screening Facility, Harvard Medical School, 2010).

In all, about 52,000 compounds went through this assay and about 4,300 (8.3%) were called active. The list comes from a sample in which actives are over-represented; it also holds similar structures and randomly drawn compounds. A number with no mark means an inactive call. No stated cut-off is given here; in the data, active means survival mostly below about 52% (no sharp cut-off); inactive means mostly above about 56%.

The test concerns DeltatarO mutant. As to the kind of experiment: growth inhibition of S. aureus wild type versus tarO mutant, primary screen, teichoic acid synthesis inhibitors, RN4220, OD600 (AID 463173). The note with it: OD600, 18 h, stronger effect = lower value, screened at 18.75 µg/mL (by protocol).
`Cc1ccsc1CCN1C(=O)N(c2ccccc2)C(=O)C1CC(=O)Nc1ccc(F)cc1` (centres undefined): the survival is 114%.

Consider `COc1ccc2c(CNC3CCCC3)c(C(=O)O)n(Cc3ccccc3C)c2c1`, for which the survival is 95%.

Turning to `CCC(Sc1ncnc2sc3c(c12)CCCC3)C(=O)OC(C)C` (centres undefined), the survival was -7% (active).

As for `Cc1ccc(NC(=O)c2c(C)oc3ccc(O)c(CN4CCCC4)c23)c(C)c1`, the survival was 67%. Then `COc1cc(C(=O)N(Cc2ccc(N(C)C)cc2)CC2CCCO2)cc(OC)c1OC` (centres undefined), with 47% (active); and `COc1cccc(-n2cc(C(=O)OCc3ccc(Cl)cc3)c3ccccc3c2=O)c1`, with 85%; and `Cc1nn(S(=O)(=O)c2ccc(C(C)C)cc2)c(C)c1S(=O)(=O)N1CCCCC1`, with 79%. For the compound `CCc1c(C)c2ccc3c(c2oc1=O)CN(Cc1ccccc1)CO3`, the survival is 99%.

`O=C(CSc1nc2nccnc2c(=O)n1CCc1c[nH]c2ccccc12)Nc1ccccc1F`: the survival was 46% (active). As to `Cc1ccc(-n2ncc(C(=O)N3CCN(c4ccccn4)CC3)c2C2CCN(C(=O)OC(C)(C)C)CC2)cc1`, the survival was 81%.

As for `CC(=O)N1Cc2ccccc2C(C)CC12CCCC2` (centres undefined), the survival is 119%. Take `CCc1ccc(NC(=O)CCCn2nc(C)c3c(C)n(-c4ccccc4)nc3c2=O)cc1`: the survival is 81%. Regarding `Cc1cc(N2CCCCC2)nc2ccc(NC(=O)/C=C/c3ccc(OC(C)C)cc3)cc12`, the survival is 50%. For `O=C(CSc1nnc(-c2ccccc2Cl)o1)N1CCCc2ccccc21`, the survival was 35% (active). `CC(C)C1C(=O)Nc2ccc(S(=O)(=O)NCc3ccc(Cl)cc3)cc21` (centres undefined): the survival was 52% (active).

Take `Cc1ccc(CNc2oc(-c3ccc(COc4ccc(C)cc4)o3)nc2C#N)cc1`: the survival is 65%. Then `COc1ccc(CCNC(=O)c2ccc3c(c2)nc2n3CCOC2)cc1OC`, with -2% (active); and `O=C(Nc1ccc(F)cc1)c1ccc(Cn2nc(N3CCN(c4ccccc4)CC3)ccc2=O)o1`, with 82%; and `COC(=O)c1ccccc1NC(=O)c1ccc(COc2cc(C)cc(C)c2)o1`, with 40%. As to `O=C(NCc1ccc2c(c1)CCN2C(=O)c1ccncc1)c1ccccc1F`, the survival was 117%. Regarding `CCC(C(=O)NCc1ccccc1Cl)n1nc(C)c2sc3ccccc3c2c1=O` (centres undefined), the survival is 103%. Take `CN(C)c1ccc(-n2c(CCC(=O)O)ccc2-c2ccccc2)cc1`: the survival is 60%. For the compound `CCOc1ccc(NC(=O)CC2C(=O)N(c3ccc(C)cc3)C(=O)N2C2CCCCC2)cc1` (centres undefined), the survival is 64%. Then `CC1CN(C(=O)C(C)Sc2nc(-c3ccccc3)cc(C(F)(F)F)n2)CC(C)O1` (centres undefined), with 78%; and `O=C(c1cccc(Cl)c1)N(Cc1ccco1)Cc1ccccc1Cl`, with 32% (active); and `CCOc1ccccc1CNC(=O)CCCn1nc(C)c2sc3ccccc3c2c1=O`, with 85%.

On to `Cc1cc(/C=C(\C#N)C(=O)N2CCc3ccccc3C2)c(C)n1C`, for which the survival was 87%. As to `CC(C)CCNC(=O)c1ccc2c(c1)N(C)C(=O)c1ccccc1S2`, the survival was -5% (active).

Turning to `COc1ccc(NC(=O)CN2CCCN(Cc3ccc(Cl)cc3)S2(=O)=O)cc1Cl`, the survival was 60%. In the case of `Cc1cccc(C)c1Nc1c(-c2cccs2)nc2ncccn12` it was 76%; in that of `CCn1nc(-c2ccccc2)c(-c2ccccc2)c(C(=O)Nc2ccc(S(N)(=O)=O)cc2)c1=O`, 66%. As for `CCCN(C(=O)Cn1ncc2c([nH]c3ccccc32)c1=O)c1ccc(F)cc1`, the survival is 101%. Regarding `COc1ccccc1N1CCN(C(=O)c2cnc(N3CCOCC3)c3ccccc23)CC1`, the survival is 78%.

Turning to `COc1ccccc1CNC(=O)CCC1N=C2c3ccccc3N=C(SCC(=O)NCCc3ccccc3)N2C1=O` (centres undefined), the survival was 131%.
